Assay outcomes from PubChem BioAssay.
BRCA1 expr up = activators of BRCA1 expression; MCF7-BRCA1-FFLuc reporter, luminescence, 48 h; response scale: scaled: vehicle 0%, 10 µM genistein 100%; Potency, µM (series often up to 46.1 µM), for inactives: top-dose activation, most hits filed as activators; 1.1% of 380,000 active; AID 624202; further: nearly all actives have a fitted effect of over 80% in size
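Reporter cells (MCF7, BRCA1 promoter-firefly luciferase) received library compounds across a concentration series for 48 h. End-point luminescence was measured and concentration-effect curves derived after normalization.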
GLP1R ag = activates the human GLP-1 receptor; Potency, µM (doses to about 45.6 µM), inactives show top-dose activation, hits mostly activators; 0.007% of 380,000 active; HEK293 GLP-1R CRE-luciferase, luminescence, 4-6 h; cells express a hypersensitive GLP-1R form; AID 624172; further: % of control where 0% means no effect
Target sequence (P43220 whole entry, looked up): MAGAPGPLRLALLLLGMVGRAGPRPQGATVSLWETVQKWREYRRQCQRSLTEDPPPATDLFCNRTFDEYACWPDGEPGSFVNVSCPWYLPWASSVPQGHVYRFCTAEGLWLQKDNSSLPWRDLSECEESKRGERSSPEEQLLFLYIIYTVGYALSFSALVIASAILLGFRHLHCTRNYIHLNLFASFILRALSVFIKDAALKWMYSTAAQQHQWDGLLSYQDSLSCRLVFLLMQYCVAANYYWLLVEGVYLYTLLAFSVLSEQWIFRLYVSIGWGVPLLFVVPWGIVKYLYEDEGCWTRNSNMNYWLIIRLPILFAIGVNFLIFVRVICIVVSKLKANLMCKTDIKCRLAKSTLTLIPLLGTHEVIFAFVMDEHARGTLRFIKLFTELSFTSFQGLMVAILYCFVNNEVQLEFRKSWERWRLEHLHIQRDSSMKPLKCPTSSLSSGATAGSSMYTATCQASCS
HEK293 tox = cytotoxicity counter-screen for GLP-1 receptor inverse agonists; Potency, µM (top dose mostly 38.3 µM), inactives show at the top dose activity change, negative = inhibition, most hits filed as inhibitors; AID 624418; 0.13% of 410,000 active; HEK293 cAMP-luciferase reporter cells, luminescence, 24 h;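 further: loss of luciferase light is scored as toxicity; on the % scale 0 is the no-effect control and ±100 the full control effect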
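Quantitative HTS format, 1536 wells, 200 cells/uL seeded. Compounds: 23 nL, 24 h, 37 °C. Detection: luciferase reagent, luminescence at 12 min RT; decreased signal taken as cytotoxic.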
GLP1R inv ag = GLP-1 receptor (human) inverse agonism. HEK293 GLP-1R CRE-luciferase, luminescence, 24 h; GLP-1R form is constitutively active. 1.6% of 410,000 active. AID 624417. Potency, µM (doses to about 38.3 µM), without a hit: at the top dose activity change, negative = inhibition, usual class: inhibitors. P43220; further: on the % scale 0 is the no-effect control and ±100 the full control effect; nearly all actives have a fitted effect of over 55% in size
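GLP-1R inverse agonism mode: basal reporter luminescence in engineered HEK293 cells measured after one day of compound exposure at 37 deg C, with a 12 min room-temperature detection step.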
* = called active by the depositor; ? = inconclusive; . = no result shown; [ ] = dose if it differs, or a comment. Compounds with a hit are over-represented: about 2.6% of the library has one in this group of screens. The call rests on the fitted dose curve; in most records, active means well fitted curve in the direction sought with a large enough effect; inconclusive means small, poorly fitted or top-dose-only effect, or another doubt; inactive means no such curve, though single readings can be large; an effect the other way counts as inactive or inconclusive. Potency means the concentration at half of the fitted maximal effect.

SMILES	BRCA1 expr up	GLP1R ag	HEK293 tox	GLP1R inv ag
COc1ccc(C=NCCCN2CCOCC2)cc1	-20.1%	1.9%	2.0%	4.5%
CSc1ncc2c(n1)-c1ccccc1N(Cc1ccccc1C)S2(=O)=O	.	.	7.1%	0.3%
Cc1cc(C)c2[nH]c(O)c(N=NC(=S)NCC3CCCO3)c2c1 (centres undefined)	-8.4%	10.8%	8.91µM*	?
C/C(=N/NC(=O)c1ccc2c(c1)OCO2)c1cccc([N+](=O)[O-])c1	5.01µM*	-1.2%	1.8%	27.6%
CSc1cccc(NS(=O)(=O)c2ccc3[nH]cc(C(=O)N4CCCC4)c(=O)c3c2)c1	.	.	-3.9%	1.6%
COc1cc2ccccc2cc1C(=O)N1CCN(c2nc3ccc(F)cc3s2)CC1	.	.	4.0%	0.4%
O=C(N/N=C1\CCc2ccccc21)c1ccc(O)cc1	2µM*	-0.4%	-6.5%[7.66 µM]	-13.2%[7.66 µM]
O=c1cc(O)c(Cl)c[nH]1	.	-2.8%	.	.
Cc1cccc(NC(=O)Cn2nnc3ccccc32)c1	12.6µM*	7.7%	-3.3%	-8.7%
CCN1C(=O)S/C(=C/c2cn(C)c3ccccc23)C1=O	1.8%	1.0%	5.5%	0.5%
COC(=O)Cn1c(C)nc2c(sc3nc(C)cc(C)c32)c1=O	6.31µM*	24.9%	-12.8%	46.4%
C[C@H](CO)N1C[C@H](C)[C@@H](CN(C)S(=O)(=O)c2ccc(F)cc2)Oc2c(NC(=O)Nc3ccc(C(F)(F)F)cc3)cccc2C1=O	-69.5%	-3.5%	-13.9%	?
CC1(C)Oc2c(ccc(O)c2CN2CCOCC2)C2=C1CCCC2	-7.0%	1.5%	-6.2%	7.08µM*
CC(C)CCn1cnc2c(cnn2-c2ccc(F)cc2)c1=O	8.91µM*	4.0%	3.7%	5.2%
C[C@H](CO)N1C[C@H](C)[C@H](CN(C)S(C)(=O)=O)OCc2ccccc2-c2c(n(C)c3ccccc23)C1=O	0.0%	-5.1%	-5.3%	-5.9%
CCOc1ccc(/C=N/NC(=S)NC2CC3CC2C2C=CCC32)cc1 (centres undefined)	-13.6%	8.7%	?	?
CC1CN(c2ccc(Cl)cc2)c2nc3c(c(=O)n(CC(=O)O)c(=O)n3C)n2C1 (centres undefined)	2.6%	-2.6%	-4.1%	-1.7%
Cc1cc(/C=N/NC(=O)c2cccc([N+](=O)[O-])c2)c(C)n1-c1ccccc1	12.6µM*	6.1%	-2.9%	?
COc1ccc(-c2cc(NC=O)c3ncc(-c4ccc(OC)c(OC)c4)n3c2)c(OC)c1	-67.6%	2.51µM*	?	-52.7%
O=C(Nc1ccc(NC(=O)C2CC2)cc1)c1cccs1	10µM*	0.5%	-6.8%	-12.8%
Cc1[nH]n(-c2ccc(Br)cc2)c(=O)c1/C=N/NC(=O)c1ccccc1	-50.7%	-1.7%	-21.0%	?
CC[C@H]1O[C@H](C)CC2=C1C(=O)OC(C)(C)O2	4.5%	10.6%	-2.3%	20.2%
COc1ccc(-c2noc(-c3nnn(-c4cc(C)ccc4C)c3N)n2)cc1	.	.	4.8%	0.0%
COc1ccc2ccccc2c1CN1CCN(C(=O)c2ccccc2)CC1	-29.0%	-2.6%	-7.8%	10µM*
COc1ccc(-c2cc(C(=O)Nc3cc(C)ccc3O)no2)cc1	?	16.3%	-16.0%	15.8%
SMILES	BRCA1 expr up	GLP1R ag	HEK293 tox	GLP1R inv ag
O=C(CSc1ccccn1)c1ccc2c(c1)OCO2	7.08µM*	3.1%	1.6%	0.0%
CC(C)C[C@H]1CN(CCCC[C@H]2CNC(=O)C(=O)N2Cc2ccccc2)C(=O)C(=O)N1CCc1ccc(O)cc1	2.3%	-1.2%	1.5%	9.4%
Cc1cc(N)c2cc(NC(=O)/C=C/c3ccccc3Cl)ccc2n1	-76.1%	-7.3%	-20.5%	11.2µM*
C[n+]1ccnc2cc(Cl)ccc21	-78.8%	.	.	.
CC1CCN(CCCNC(=O)c2cc(Sc3ccc(F)cc3)nc3ccccc23)CC1	.	.	-21.0%	?
O=C1CC(c2ccccc2)Sc2ccccc2N1Cc1ccccc1F (centres undefined)	-29.6%	-1.5%	-7.0%	10µM*
O=[N+]([O-])c1cccc(/C=N\N2CCN(Cc3ccccc3Cl)CC2)c1	38.7%	6.3%	1.0%	?
CCN(CC)CCCN1CC(=O)N2[C@@H](Cc3c([nH]c4ccccc34)C2(C)C)C1=O	-1.4%	-6.9%	-6.2%	-18.6%
COc1ccccc1NC(=O)CSc1nc(O)c(C/C=C/c2ccccc2)c(=O)[nH]1	.	.	10.1%	-14.0%
CCN(CC)c1ccc(NC(=O)CN2CCN(c3ccc(F)cc3)CC2)cc1	-0.7%	-1.1%	-3.2%	10µM*
COc1ccc(N(CC(=O)N2CCc3ccccc32)S(=O)(=O)c2c(C)nn(C)c2C)cc1	-7.9%	2.1%	6.4%	-5.9%
Cc1nn(C(C)C(=O)NCCCN2CCCCC2C)c(=O)c2c1sc1ccccc12 (centres undefined)	-13.0%	8.8%	0.2%	-11.8%
O=C(/C=C/c1ccc(Cl)cc1Cl)Nc1ccncc1	15.6%	5.0%	-7.2%	5.8%
CC(=Nc1ccc(Br)cc1)c1sc2ccccc2c1O	3.98µM*	16.5%	30.1%	2.6%
CCOC(=O)Cn1cnc2c(sc3nc(C)cc(C)c32)c1=O	69.1%	-1.2%	-12.3%	8.6%
O=C(Nc1ccccc1C(=O)O)c1ccc(Br)o1	14.1µM*	-3.4%	13.6%	35.2%
CCN(CC)CCCNC(=O)c1ccc2c(c1)N(Cc1c(F)cccc1Cl)C(=O)c1ccccc1S2	-24.8%	-11.3%	?	?
O=C(/C=C/c1ccc(-c2ccc(F)cc2)o1)N1CCCC1	3.98µM*	?	-7.9%	211.2%
COc1ccc(C(=O)OCCc2ccc(O)cc2)cc1	5.01µM*	14.3%	4.8%	44.2%
COc1ccccc1-c1cc(C(F)(F)F)nc(S(=O)(=O)CCCC(=O)Nc2cccnc2Cl)n1	-45.3%	-2.8%	8.91µM*	?
CCCc1cc(C(=O)N/N=C/c2cccn2C)cs1	7.94µM*	2.7%	-1.0%	?
COc1ccc(NC(=S)Nc2ccccn2)c(OC)c1	5.62µM*	4.7%	-15.1%	?
Cc1nc(NC(=O)Nc2ccc(Cl)cc2)sc1C	5.62µM*	-0.2%	-4.2%	11.9%
CCOC(=O)N1CCN(Cc2nc3cc([N+](=O)[O-])ccc3n2C(C)C)CC1	.	.	0.7%	1.2%
CC(=O)Nc1ccccc1-c1nnn(CC(=O)Nc2ccc3c(c2)OCCO3)n1	-19.9%	9.1%	0.0%	-4.8%
COc1cccc(/C=N/NC(=O)c2ccoc2C)c1O	-40.1%	3.2%	-41.0%	1.26µM*
COc1c(C)cc(C(O)c2ncc(-c3ccccc3F)[nH]2)cc1C (centres undefined)	-1.4%	-7.0%	-0.7%	-22.7%
Cc1ccc(Cn2nc(C)cc2C(=O)Nc2ccccc2Cl)cc1	3.98µM*	37.9%	8.1%	-26.6%
Cc1ccc([C@H]2C(C(=O)O)=C[C@@H](C(C)(C)C)N2S(=O)(=O)c2ccc(C)cc2)cc1	10.2%	-5.1%	3.2%	-23.5%
